In all, about 100,000 compounds went through this assay and about 4,200 (4.2%) were called active. This is one part of a sample in which actives are shown more often than they occur.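 How the source made its calls: active means single-dose well whose peak fluorescence ratio is a statistical outlier from its plate by either plate-standardised score or position-corrected B-score; inactive means the rest.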
Each compound was assayed against Voltage-dependent T-type calcium channel subunit alpha-1H (Homo sapiens) (UniProt O95180) (assay: Cav3.2 calcium influx blockers – cell-based, Fluo-4 calcium fluorescence, FDSS, MLSMR library, primary screen (AID 449739)). Conditions: Cav3.2-expressing cells, at 10 µM, active compounds read low.
Sequence of Voltage-dependent T-type calcium channel subunit alpha-1H (Homo sapiens) (O95180 whole entry, looked up): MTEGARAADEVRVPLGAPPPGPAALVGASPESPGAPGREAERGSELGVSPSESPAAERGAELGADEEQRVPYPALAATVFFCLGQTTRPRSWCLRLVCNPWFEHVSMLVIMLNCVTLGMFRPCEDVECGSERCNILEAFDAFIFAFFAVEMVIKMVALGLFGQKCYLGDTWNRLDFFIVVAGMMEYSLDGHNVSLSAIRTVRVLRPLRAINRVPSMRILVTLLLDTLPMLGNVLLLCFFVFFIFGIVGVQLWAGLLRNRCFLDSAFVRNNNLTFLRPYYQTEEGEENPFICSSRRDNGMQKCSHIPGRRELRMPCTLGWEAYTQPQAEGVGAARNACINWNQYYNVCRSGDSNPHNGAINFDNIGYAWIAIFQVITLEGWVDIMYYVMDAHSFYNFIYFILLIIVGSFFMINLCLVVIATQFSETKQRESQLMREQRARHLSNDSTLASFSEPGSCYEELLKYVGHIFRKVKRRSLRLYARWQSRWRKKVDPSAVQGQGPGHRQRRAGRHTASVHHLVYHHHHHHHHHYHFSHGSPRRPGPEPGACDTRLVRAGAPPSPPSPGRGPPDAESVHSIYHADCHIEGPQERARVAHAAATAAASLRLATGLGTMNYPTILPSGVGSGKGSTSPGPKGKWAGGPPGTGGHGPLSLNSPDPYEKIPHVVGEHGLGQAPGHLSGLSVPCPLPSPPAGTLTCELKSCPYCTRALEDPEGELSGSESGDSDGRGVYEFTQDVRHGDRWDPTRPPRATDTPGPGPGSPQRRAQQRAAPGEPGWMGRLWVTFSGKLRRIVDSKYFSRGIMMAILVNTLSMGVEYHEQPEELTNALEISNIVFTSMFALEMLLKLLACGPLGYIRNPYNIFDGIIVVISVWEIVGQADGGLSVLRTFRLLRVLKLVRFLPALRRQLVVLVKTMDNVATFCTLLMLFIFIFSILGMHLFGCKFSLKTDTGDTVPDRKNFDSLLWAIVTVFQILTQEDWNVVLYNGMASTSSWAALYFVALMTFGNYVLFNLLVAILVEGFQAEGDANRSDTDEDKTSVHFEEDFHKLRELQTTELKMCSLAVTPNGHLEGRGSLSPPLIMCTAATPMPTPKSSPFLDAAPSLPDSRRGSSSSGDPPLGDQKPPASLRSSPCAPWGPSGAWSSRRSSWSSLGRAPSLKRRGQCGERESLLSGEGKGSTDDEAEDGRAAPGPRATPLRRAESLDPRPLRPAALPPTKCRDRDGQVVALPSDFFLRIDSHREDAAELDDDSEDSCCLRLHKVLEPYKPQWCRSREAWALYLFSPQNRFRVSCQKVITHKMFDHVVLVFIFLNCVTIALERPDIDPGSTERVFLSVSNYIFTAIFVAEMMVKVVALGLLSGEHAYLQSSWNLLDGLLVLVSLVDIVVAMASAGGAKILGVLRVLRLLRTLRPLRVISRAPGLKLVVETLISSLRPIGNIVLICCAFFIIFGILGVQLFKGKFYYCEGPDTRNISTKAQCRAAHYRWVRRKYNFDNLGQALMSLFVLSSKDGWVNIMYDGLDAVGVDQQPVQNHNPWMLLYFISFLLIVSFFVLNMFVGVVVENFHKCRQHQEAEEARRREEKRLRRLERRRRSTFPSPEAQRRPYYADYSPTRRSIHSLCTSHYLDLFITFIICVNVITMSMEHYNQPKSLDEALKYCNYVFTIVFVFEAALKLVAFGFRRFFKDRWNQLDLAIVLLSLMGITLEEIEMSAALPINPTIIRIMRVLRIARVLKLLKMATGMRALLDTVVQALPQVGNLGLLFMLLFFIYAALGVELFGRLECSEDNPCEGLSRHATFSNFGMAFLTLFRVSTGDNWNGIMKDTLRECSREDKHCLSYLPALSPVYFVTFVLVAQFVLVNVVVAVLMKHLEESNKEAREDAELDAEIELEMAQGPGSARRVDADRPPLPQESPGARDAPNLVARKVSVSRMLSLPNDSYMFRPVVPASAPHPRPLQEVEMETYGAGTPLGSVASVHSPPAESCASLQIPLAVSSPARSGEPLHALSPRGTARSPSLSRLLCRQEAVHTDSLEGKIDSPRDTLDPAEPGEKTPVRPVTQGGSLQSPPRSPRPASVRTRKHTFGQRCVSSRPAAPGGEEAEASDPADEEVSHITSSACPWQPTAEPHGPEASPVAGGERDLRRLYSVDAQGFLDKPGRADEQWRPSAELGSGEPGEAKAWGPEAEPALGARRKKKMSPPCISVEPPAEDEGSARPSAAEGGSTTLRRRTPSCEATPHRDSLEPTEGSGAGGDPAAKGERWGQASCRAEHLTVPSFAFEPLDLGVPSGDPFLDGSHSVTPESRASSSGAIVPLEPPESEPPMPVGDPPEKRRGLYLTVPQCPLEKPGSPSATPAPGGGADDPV
In the case of `Cc1cc(C)cc(N(CC(=O)NCC2CCCO2)S(=O)(=O)c2c(C)noc2C)c1` (centres undefined), the B-score is reported as 0.883 (inactive).
With `COCCNC(=O)c1ccccc1-c1nc(-c2ccccc2Cl)no1` the B-score was -0.0406 (inactive).
In the case of `COC(=O)Cn1c2ccc(C)cc2c2nc(C)sc21`, the B-score is reported as 1.71 (inactive).
In the case of `COC(=O)C(C)n1cnc2c(nnn2-c2cccc(Cl)c2)c1=O` (centres undefined), the B-score is reported as -0.438 (inactive).
For `CCCCCCCCOC1OC(CO)C(O)C(O)C1NC(C)=O` (centres undefined), the B-score was 0.195 (inactive).
With `O=C(CN1CCN(S(=O)(=O)c2ccc(F)cc2)CC1)Nc1ccccc1F` the B-score was 0.623 (inactive).
For `CSc1cccc(NC(=O)CSc2ccccc2)c1`, the B-score was -6.09 (active).
`CC1(OC(=O)CCc2ccccc2)C(=O)C=C2C=C(c3ccc(C#N)cc3)N(CCc3ccccn3)C=C2C1=O` (centres undefined) was tested, and the B-score was 0.634 (inactive).
In the case of `O=C(Cn1cc(C(=O)c2cccs2)c2ccccc21)NCc1cccs1`, the B-score is reported as -4.4 (active).
For `CCOc1ccc2nc(NCCNS(=O)(=O)c3ccccc3)c(C#N)cc2c1`, the B-score was 0.364 (inactive).
In the case of `COc1ccc(NCc2nnc(SCc3ccccc3)n2-c2ccc(OC)cc2)cc1`, the B-score is reported as -3.07 (inactive).
In the case of `COc1ccc(N2CCN(C(=O)c3ccc4c(Cl)c5c(nc4c3)CCCC5)CC2)cc1`, the B-score is reported as -0.0196 (inactive).
For `O=C(Nc1ccc(Oc2ccccc2)cc1)c1ccco1`, the B-score was -0.246 (inactive).
For `CNC(C)C#Cc1ccc2sc3cc(OC)c(OC)cc3c(=O)c2c1` (centres undefined), the B-score was -1.08 (inactive).
For `O=C1c2ccccc2NC(c2ccc(-c3cccc(Cl)c3)o2)N1O` (centres undefined), the B-score was -6.09 (active).
For `C=CCC1(C(=O)N(C)Cc2ccccc2)CCN(C(=O)OC(C)(C)C)CC1`, the B-score was -0.119 (inactive).
`COc1cc(NC(=O)c2cncc(-c3ccc(C#N)cc3)c2)cc(C(=O)Nc2cccc(C(F)(F)F)c2)c1` was tested, and the B-score was 0.721 (inactive).
With `COC(C[C@@H](O)[C@H](C)[C@H](O)COCc1ccccc1)OC` the B-score was 0.321 (inactive).
`NC(N)=NCCCc1cn(CC(=O)N2CCNCC2)nn1` was tested, and the B-score was 0.0996 (inactive).
For `COc1ccc(OC)c(NC(=O)CN2CCN(C(=O)c3ccco3)CC2)c1`, the B-score was 1.23 (inactive).
For `NC(=O)CC[C@@H]1NC(=O)[C@@H]2CCCN2C(=O)c2cc([N+](=O)[O-])cc(F)c2NCCC[C@@H](C(N)=O)NC1=O`, the B-score was 0.224 (inactive).
`CCOc1ccc2[nH]c(=O)c(CN(Cc3nnnn3Cc3ccccc3)CC3CCCO3)cc2c1` (centres undefined) was tested, and the B-score was -0.479 (inactive).
With `C=CCNc1nc(N)c(C(=C(C#N)C#N)c2ccccc2)s1` the B-score was -0.0432 (inactive).
For `O=C(Cc1ncc(C(F)(F)F)cc1Cl)Nc1cccc(Br)c1`, the B-score was -4.67 (active).
With `Cc1ccccc1-c1nnc(SCC(=O)NCc2ccc3c(c2)OCO3)n1C` the B-score was 0.345 (inactive).
`CC(=O)Nc1cccc(/C(C)=N/NC(=O)c2ccccc2Cl)c1` was tested, and the B-score was 0.407 (inactive).
For `C/C=C(\C)C(=O)NCCN1C2=NC[C@H](Cc3ccc(O)cc3)N2C[C@@H]1Cc1ccc(OC)cc1`, the B-score was -0.0234 (inactive).
With `Cc1ccc(CNC(=O)C2CC(c3ccccc3[N+](=O)[O-])=NO2)o1` (centres undefined) the B-score was -1.03 (inactive).
`CCOc1ccc2nc(N3CCCN(C(=O)Nc4ccccc4C)CC3)c(C#N)cc2c1` was tested, and the B-score was -4.45 (active).
With `COc1ccc(OC)c2sc(NC(=O)C3COc4ccccc4O3)nc12` (centres undefined) the B-score was -4.42 (active).
With `CC(C)c1ccc(N2CCN(C(=O)c3ccccc3NC(=O)/C=C(\C(=O)O)c3ccccc3)CC2)cc1` the B-score was -0.303 (inactive).
With `CCN1CCN(CCCCOc2ccccc2F)CC1` the B-score was 0.893 (inactive).
With `O=C(CN1CCN(c2ncc(C(F)(F)F)cc2Cl)CC1)Nc1ccc2c(c1)OCO2` the B-score was -1.4 (inactive).
With `O=C(CSc1nc(C2CC2)nc2ccccc12)Nc1ccc2c(c1)OCCO2` the B-score was 0.0431 (inactive).
With `Cn1ccnc1-c1nnn(-c2ccc(F)cc2)n1` the B-score was -0.241 (inactive).
In the case of `Cc1ccc(SCC2=NNC(=O)C2)cc1`, the B-score is reported as -0.242 (inactive).
`CS(=O)(=O)N(CC(O)Cn1c2ccccc2c2ccccc21)c1cccc2ccccc12` (centres undefined) was tested, and the B-score was 1.02 (inactive).
With `C#CCNC(=O)[C@H](Cc1ccc(C(=O)c2ccccc2)cc1)NC(=O)OC(C)(C)C` the B-score was 0.229 (inactive).
In the case of `Cc1noc(C)c1S(=O)(=O)N(CC(=O)Nc1ccc2c(c1)OCCO2)c1ccc(C(C)C)cc1`, the B-score is reported as -2.62 (inactive).
In the case of `CCc1nnc(SCc2cccc(F)c2)nc1CC`, the B-score is reported as -2.53 (inactive).
For `COC(=O)Cc1nc2ccccc2[nH]1`, the B-score was 0.0867 (inactive).
In the case of `CC(C)C(=O)NC(=S)Nc1ccccc1F`, the B-score is reported as -0.107 (inactive).
With `CC(C)n1cnc2c(Nc3cccc(Cl)c3)nc(N(CCO)CCCO)nc21` the B-score was -0.405 (inactive).
In the case of `CC(C)NC(=O)CSc1ccccc1C(=O)NCc1ccc2c(c1)OCO2`, the B-score is reported as 0.374 (inactive).
`COC(=O)/C(=C\Nc1ccccc1)NC(=O)c1ccc(Cl)cc1Cl` was tested, and the B-score was -5.14 (active).
In the case of `CC(=O)NC(Cc1c[nH]c2ccccc12)C(=O)O` (centres undefined), the B-score is reported as 1.52 (inactive).
With `CCNC(=O)c1c(O)c2cccc3c2n(c1=O)CC3` the B-score was -0.155 (inactive).
In the case of `Cc1cc(C)cc(NC(=O)CSCc2cnn(-c3ccccc3)c2-n2cccc2)c1`, the B-score is reported as -2.22 (inactive).
In the case of `Cc1nc(C(=O)Nc2ccc(Cl)cc2)sc1C1(C)CC(c2ccccc2)=NO1` (centres undefined), the B-score is reported as 0.201 (inactive).
`CCOc1ccc2c(c1)cc(CN(C(=O)CC)C1CCCCC1)c1nnnn12` was tested, and the B-score was -4.82 (active).
In the case of `Clc1ccc(Cn2ncc3c(NCc4cccnc4)ncnc32)cc1`, the B-score is reported as -4.69 (active).
`CCC(=O)NC(=Nc1nc2ccccc2s1)NC(=O)CC` was tested, and the B-score was -0.485 (inactive).
With `Cc1nnc(SCC(=O)N2CCN(c3ccccc3)CC2)n1-c1ccccc1` the B-score was 0.663 (inactive).
`O=C(c1ccc(Cl)cc1)c1cnc(Nc2ccccc2)s1` was tested, and the B-score was 0.657 (inactive).
With `CC(C)(C)n1nnnc1C(c1ccc(Cl)cc1)N1CCSCC1` (centres undefined) the B-score was -2.81 (active).
For `C=CCn1c(SCc2cc(C(=O)OC)c(C)o2)nnc1-c1ccncc1`, the B-score was 0.333 (inactive).
In the case of `O=C(NCC1CCCO1)/C(=C\c1ccco1)NC(=O)c1ccccc1` (centres undefined), the B-score is reported as 0.14 (inactive).
With `O=S(=O)(c1cnccc1N1CCN(/N=C/c2ccc(Br)cc2)CC1)N1CCCCC1` the B-score was -0.791 (inactive).
In the case of `CCOC(=O)c1cc(NC(=O)c2ccc(Cl)cc2)c(=O)oc1-c1ccccc1`, the B-score is reported as -0.21 (inactive).
`COc1cccc(NC(=S)N(CCc2c(C)[nH]c3ccccc23)Cc2ccco2)c1` was tested, and the B-score was -2.67 (inactive).
`Cc1ccnc(N2CCN(C(=O)CSc3nc4ccccc4nc3N3CCCCC3)CC2)c1` was tested, and the B-score was -7.43 (active).
In the case of `O=C(ON=C1CCN(S(=O)(=O)c2ccccc2)CC1)c1ccc(Cl)cc1`, the B-score is reported as 0.782 (inactive).
In the case of `COc1ccc(Nc2nc(Cl)nc(NCc3ccco3)n2)cc1`, the B-score is reported as -0.534 (inactive).
With `CCCCn1c(CCCNC(=O)CC)nc2ccccc21` the B-score was 1.14 (inactive).
In the case of `CN(C)CCNC(=O)Nc1cccc(Cl)c1Cl`, the B-score is reported as 0.258 (inactive).
`CCCNC(=S)NC1CC2CCCC(C1)N2CC(C)C` (centres undefined) was tested, and the B-score was 1.82 (inactive).
With `CC(=O)n1cc([C@@H]2C=C(C(=O)N3CCN(Cc4ccc5c(c4)OCO5)CC3)O[C@H](OCc3ccc(CO)cc3)C2)c2ccccc21` the B-score was -1.49 (inactive).
In the case of `COc1ccccc1N(C)S(=O)(=O)c1ccc(C(=O)N2CCC(C(N)=O)CC2)cc1`, the B-score is reported as -0.0467 (inactive).
In the case of `N#Cc1c(NC(=O)CSc2nc3ccccc3c(=O)n2Cc2ccco2)sc2c1CCCC2`, the B-score is reported as -5.99 (active).
`CC1=NN(C(=O)c2ccccc2Br)C(O)(c2cccnc2)C1` (centres undefined) was tested, and the B-score was 0.377 (inactive).
In the case of `COc1cc(OC)cc(C(=O)NC2CCN(C(=O)N3c4ccccc4Sc4ccccc43)CC2)c1`, the B-score is reported as -3.52 (active).
For `CCCCN1C(N)=NC[C@@H]1CC1CCCCC1`, the B-score was 0.078 (inactive).
In the case of `Cc1cccc(NC(=O)CN2CCCN(S(=O)(=O)c3ccc(Br)s3)CC2)c1`, the B-score is reported as -4.23 (active).
With `CCCCOC(=O)c1ccc(N2C(=O)CC(N3CCN(C/C=C/c4ccccc4)CC3)C2=O)cc1` (centres undefined) the B-score was -6.05 (active).
With `C=C1CCN([C@H](C(=O)NCc2cc(OC)c(OC)c(OC)c2)C(C)C)S(=O)(=O)c2ccccc21` the B-score was 1.03 (inactive).
For `N/C(=N\OC(=O)CCC1CCCCC1)c1ccccn1`, the B-score was 0.693 (inactive).
With `O=C(c1cccc2ccccc12)N1CCN(c2ccccc2F)CC1` the B-score was -2.56 (inactive).
`Cc1ccc(C)c(NC(=O)CSc2nnc(Cc3cccn3C)n2-c2ccc(F)cc2)c1` was tested, and the B-score was -2.84 (inactive).
With `O=C(/C=C\NCC(=O)c1ccccc1)c1ccccc1` the B-score was 0.368 (inactive).
`CCn1c(SCC(=O)Nc2nc3ccc(OC)cc3s2)nnc1-c1ccoc1C` was tested, and the B-score was -3.69 (inactive).
For `CN(C)/C=C(\C#N)C(=O)c1cccnc1Oc1ccc(F)cc1F`, the B-score was 0.526 (inactive).
`O=C(COc1ncnc2c(Cl)cc(Cl)cc12)N1CCN(S(=O)(=O)c2ccccc2)CC1` was tested, and the B-score was 0.727 (inactive).
With `Cn1c2ccccc2c2c(C(=O)N3CCN(c4ccc(F)cc4)CC3)cn(C3CCCC3)c(=O)c21` the B-score was -5.04 (active).
In the case of `Cc1ccc(-c2nn(-c3ccccc3)cc2/C=N/NC(=O)c2ccc3c(c2)OCO3)cc1`, the B-score is reported as -3.75 (inactive).
With `CCCCCCNS(=O)(=O)c1ccccc1Br` the B-score was -1.42 (inactive).
For `CCOc1ccc(N(CC(=O)OC)S(=O)(=O)c2c(C)noc2C)cc1`, the B-score was -5.9 (active).
With `Cc1cc2c(c(=O)n1Cc1ccco1)C(c1ccccc1)C(C#N)=C(N)O2` (centres undefined) the B-score was 0.691 (inactive).
For `COc1cccc(N(C(=O)c2ccn[nH]2)C2(C(=O)Nc3c(C)cccc3C)CCCCC2)c1`, the B-score was -4.96 (active).
With `Cn1c(=O)n(C)c2cc(/C=N/NC(=O)c3cccc(Br)c3)ccc21` the B-score was 1.83 (inactive).

— PubChem BioAssay AID449739 (Vanderbilt High Throughput Screening Facility, 2010)
